According to the supplement of paper PMC10849652:
About 7,900 targets were measured; listed, in parts, are those with a hit and a random draw of the rest. About 0.6% of all pairs of compound and target were hits. A number with no mark means an inactive call.

What was measured:
Experiment in all cases: log2 fold change, soluble protein after heating vs DMSO (PISA); higher = thermal stabilisation; K562 cells, 10 uM, 30 min; active = over 0.2 and 3.5 SD of the protein, either way, in both replicates (recomputed)
erlotinib = compound: C#Cc1cccc(Nc2ncnc3cc(OCCOC)c(OCCOC)cc23)c1 [erlotinib]
In short: (§1)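 Soluble protein was defined as the supernatant after 21,000xg for 90 min. It came from K562 cells at 2×10^6 cells/mL given 10 μM compound for 30 min, heated in aliquots for 3 min across 48°C-58°C, pooled, and extracted in PBS with 0.5% NP-40 at 4°C, and was quantified by TMTpro 16plex LC-MS/MS with equalised channel sums. Thermal stability against control samples, from duplicates, is reported as log2 fold change.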

[1] = compound: C/C(=N\NC(=O)C1=CC(=CC=C1)S(=O)(=O)N2CCOCC2)/C3=C(C=CC(=C3)Cl)O
In short: as §1

[2] = compound: C1=CC(=C(C=C1Cl)C2=NC3=NC=CN=C3C(=N2)NC4=CC=NC=C4)F
In short: as §1

[3] = compound: C1=CC(=CC=C1C2=NC3=C(N2)C=C(C=C3)C(=O)N)OC4=CC=C(C=C4)Cl
In short: as §1

[4] = compound: C1=CC2=C(C=CC(=C2)/C=C\3/C(=O)NC(=NCC4=CC=CS4)S3)N=C1
In short: as §1

[5] = compound: C1=CC2=NC=CN=C2C=C1/C=C/3\C(=O)NC(=O)S3
In short: as §1

[6] = compound: C1=CC=C(C=C1)C2=NC(=C(N2)C3=CC=NC=C3)C4=CC(=C(C=C4)Cl)O
In short: as §1

[7] = compound: C1=CC=C2C(=C1)C3=NNC4=CC=CC(=C43)C2=O
In short: as §1

[8] = compound: C1CCN(C1)C(=O)NC2=CC=CC(=C2)NC3=NC=C(C(=N3)NCCC4=CN=CN4)Br
In short: as §1

[9] = compound: C1CN(CCC1(CC2=CC=C(C=C2)Cl)N)C3=NC=NC4=C3C=CN4
In short: as §1

Chain of UniProt P55084 (P55084 whole entry, looked up): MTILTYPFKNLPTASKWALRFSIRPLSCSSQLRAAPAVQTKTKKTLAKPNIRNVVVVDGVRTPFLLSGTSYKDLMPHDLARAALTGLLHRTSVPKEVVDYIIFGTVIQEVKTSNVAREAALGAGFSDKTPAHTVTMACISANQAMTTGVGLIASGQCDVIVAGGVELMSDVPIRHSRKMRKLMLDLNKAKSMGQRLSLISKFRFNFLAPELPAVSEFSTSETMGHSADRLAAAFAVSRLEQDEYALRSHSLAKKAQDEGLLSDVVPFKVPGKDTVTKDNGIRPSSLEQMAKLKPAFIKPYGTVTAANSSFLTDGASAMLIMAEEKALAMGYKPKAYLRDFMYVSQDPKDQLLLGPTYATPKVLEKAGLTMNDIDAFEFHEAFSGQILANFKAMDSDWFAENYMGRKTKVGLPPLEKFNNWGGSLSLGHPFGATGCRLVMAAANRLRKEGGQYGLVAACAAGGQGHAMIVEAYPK
Chain of UniProt O14929 (O14929 whole entry, looked up): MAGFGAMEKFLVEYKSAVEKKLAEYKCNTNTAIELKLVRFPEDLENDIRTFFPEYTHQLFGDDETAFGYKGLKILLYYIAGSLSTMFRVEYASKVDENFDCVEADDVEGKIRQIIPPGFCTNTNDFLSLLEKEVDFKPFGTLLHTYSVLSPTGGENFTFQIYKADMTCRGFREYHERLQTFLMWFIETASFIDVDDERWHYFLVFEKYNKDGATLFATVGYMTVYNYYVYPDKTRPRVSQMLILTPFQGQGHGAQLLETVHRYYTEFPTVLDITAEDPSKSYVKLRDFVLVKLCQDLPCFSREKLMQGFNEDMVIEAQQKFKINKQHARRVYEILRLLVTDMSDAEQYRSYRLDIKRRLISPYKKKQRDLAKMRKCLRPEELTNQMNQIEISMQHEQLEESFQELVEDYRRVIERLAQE
Chain of UniProt P22570 (P22570 whole entry, looked up): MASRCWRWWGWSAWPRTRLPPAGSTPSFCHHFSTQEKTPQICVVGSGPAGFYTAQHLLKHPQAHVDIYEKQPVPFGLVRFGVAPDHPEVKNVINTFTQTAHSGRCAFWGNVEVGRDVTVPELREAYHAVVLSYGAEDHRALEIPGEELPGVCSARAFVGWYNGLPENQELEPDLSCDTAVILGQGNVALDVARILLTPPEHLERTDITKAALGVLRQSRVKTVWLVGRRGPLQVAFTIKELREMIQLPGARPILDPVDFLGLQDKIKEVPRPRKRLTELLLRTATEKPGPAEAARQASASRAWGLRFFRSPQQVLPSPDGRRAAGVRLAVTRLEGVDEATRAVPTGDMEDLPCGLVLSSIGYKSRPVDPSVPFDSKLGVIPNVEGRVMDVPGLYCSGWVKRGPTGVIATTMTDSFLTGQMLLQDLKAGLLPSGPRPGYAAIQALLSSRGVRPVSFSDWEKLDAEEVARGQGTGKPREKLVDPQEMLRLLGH
Chain of UniProt P08236 (P08236 whole entry, looked up): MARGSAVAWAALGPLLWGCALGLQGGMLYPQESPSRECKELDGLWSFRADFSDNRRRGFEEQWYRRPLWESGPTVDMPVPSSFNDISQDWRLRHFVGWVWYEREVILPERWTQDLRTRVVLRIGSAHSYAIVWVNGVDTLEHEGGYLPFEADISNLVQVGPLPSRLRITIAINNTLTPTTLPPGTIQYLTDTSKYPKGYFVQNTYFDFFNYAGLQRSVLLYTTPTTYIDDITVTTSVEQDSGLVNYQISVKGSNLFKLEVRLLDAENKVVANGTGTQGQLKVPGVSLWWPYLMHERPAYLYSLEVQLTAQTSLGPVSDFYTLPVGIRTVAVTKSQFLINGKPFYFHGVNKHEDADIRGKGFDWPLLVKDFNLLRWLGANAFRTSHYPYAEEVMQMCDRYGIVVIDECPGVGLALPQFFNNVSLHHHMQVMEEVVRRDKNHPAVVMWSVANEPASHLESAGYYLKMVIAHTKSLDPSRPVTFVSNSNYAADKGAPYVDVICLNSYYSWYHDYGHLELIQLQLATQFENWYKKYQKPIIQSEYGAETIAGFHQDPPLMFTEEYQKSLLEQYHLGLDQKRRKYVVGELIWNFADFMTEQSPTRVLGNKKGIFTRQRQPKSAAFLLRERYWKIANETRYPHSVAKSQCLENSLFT
Chain of UniProt Q53R41 (Q53R41 whole entry, looked up): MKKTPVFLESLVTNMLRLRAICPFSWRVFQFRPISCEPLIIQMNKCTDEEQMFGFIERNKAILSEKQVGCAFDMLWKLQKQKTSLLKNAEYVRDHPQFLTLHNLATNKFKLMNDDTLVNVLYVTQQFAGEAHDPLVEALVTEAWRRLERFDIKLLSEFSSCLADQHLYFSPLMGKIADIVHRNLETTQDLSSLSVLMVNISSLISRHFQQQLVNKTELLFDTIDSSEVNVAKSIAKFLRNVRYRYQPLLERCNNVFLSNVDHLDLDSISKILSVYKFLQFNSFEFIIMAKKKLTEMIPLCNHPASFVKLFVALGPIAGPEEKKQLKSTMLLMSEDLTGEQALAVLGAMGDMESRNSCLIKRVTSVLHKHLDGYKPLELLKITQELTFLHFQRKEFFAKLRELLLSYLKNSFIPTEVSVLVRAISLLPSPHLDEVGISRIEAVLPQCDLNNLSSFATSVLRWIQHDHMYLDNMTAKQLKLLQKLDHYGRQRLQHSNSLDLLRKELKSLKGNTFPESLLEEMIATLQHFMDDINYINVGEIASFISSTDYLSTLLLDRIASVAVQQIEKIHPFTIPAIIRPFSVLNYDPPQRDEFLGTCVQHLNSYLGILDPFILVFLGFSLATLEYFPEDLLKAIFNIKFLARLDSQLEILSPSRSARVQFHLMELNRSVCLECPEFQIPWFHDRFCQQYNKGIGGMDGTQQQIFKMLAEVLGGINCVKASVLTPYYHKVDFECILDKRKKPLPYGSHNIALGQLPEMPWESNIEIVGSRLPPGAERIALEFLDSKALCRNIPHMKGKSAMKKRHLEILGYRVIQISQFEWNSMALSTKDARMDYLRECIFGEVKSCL
Chain of UniProt Q96JB3 (Q96JB3 whole entry, looked up): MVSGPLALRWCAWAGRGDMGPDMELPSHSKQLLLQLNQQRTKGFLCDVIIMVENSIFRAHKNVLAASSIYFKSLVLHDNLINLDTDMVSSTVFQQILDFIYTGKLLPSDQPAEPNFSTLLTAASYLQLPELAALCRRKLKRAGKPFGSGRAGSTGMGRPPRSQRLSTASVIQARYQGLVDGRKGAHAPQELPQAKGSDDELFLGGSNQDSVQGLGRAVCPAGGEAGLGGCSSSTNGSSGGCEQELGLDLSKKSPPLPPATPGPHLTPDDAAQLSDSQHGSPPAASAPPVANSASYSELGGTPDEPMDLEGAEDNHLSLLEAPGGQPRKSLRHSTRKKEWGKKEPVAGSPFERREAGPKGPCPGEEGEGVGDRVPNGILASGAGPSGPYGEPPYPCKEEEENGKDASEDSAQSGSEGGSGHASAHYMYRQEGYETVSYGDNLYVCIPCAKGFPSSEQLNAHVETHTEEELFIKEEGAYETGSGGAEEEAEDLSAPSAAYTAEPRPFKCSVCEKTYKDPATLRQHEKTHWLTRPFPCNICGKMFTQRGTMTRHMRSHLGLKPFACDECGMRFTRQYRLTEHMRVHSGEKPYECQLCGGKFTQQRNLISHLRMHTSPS
Chain of UniProt P23327 (P23327 whole entry, looked up): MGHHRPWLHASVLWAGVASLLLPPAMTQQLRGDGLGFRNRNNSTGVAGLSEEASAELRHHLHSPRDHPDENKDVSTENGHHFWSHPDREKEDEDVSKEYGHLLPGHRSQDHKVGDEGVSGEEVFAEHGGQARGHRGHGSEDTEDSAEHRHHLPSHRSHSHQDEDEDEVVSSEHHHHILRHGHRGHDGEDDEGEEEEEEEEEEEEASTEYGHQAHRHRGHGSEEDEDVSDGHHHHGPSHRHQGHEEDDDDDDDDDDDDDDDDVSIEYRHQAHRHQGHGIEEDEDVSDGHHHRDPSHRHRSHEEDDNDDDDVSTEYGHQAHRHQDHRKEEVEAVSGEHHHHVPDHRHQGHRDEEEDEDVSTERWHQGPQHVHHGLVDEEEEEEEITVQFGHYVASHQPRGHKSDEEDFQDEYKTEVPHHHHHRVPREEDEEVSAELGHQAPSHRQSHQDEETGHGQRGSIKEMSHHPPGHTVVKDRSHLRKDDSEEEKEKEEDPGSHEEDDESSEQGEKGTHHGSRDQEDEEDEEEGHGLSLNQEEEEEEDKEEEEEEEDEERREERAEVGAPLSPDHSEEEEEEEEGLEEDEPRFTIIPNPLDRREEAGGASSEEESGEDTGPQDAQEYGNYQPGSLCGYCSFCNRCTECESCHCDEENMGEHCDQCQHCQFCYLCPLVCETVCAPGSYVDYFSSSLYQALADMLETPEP
Chain of UniProt Q16774 (Q16774 whole entry, looked up): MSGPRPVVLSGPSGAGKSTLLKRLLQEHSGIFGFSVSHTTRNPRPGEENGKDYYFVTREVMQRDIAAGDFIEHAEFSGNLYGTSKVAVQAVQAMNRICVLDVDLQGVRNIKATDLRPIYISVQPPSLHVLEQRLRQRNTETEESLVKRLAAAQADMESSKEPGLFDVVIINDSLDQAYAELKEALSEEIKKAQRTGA
Chain of UniProt P50213 (P50213 whole entry, looked up): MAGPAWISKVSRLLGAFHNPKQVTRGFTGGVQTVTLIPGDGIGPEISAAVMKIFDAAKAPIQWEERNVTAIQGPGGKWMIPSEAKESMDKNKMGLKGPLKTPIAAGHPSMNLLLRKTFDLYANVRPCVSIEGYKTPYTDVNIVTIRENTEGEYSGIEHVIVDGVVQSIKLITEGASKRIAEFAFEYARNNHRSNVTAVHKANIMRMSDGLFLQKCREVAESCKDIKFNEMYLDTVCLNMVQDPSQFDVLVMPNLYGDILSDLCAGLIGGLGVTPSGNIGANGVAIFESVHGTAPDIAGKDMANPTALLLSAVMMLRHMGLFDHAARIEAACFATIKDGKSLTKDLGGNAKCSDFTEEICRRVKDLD
Chain of UniProt Q00688 (Q00688 whole entry, looked up): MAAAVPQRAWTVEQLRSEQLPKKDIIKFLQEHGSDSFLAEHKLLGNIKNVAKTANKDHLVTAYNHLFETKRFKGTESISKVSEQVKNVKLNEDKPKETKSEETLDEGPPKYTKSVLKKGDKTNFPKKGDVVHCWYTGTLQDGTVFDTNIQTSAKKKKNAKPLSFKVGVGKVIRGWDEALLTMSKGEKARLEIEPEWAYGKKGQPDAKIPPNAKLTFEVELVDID

Target | log2 fold change (erlotinib) | log2 fold change [1] | log2 fold change [2] | log2 fold change [3] | log2 fold change [4] | log2 fold change [5] | log2 fold change [6] | log2 fold change [7] | log2 fold change [8] | log2 fold change [9]
GLUD1 (UniProt P00367) | 0.068 | -0.009 | 0.051 | 0.026 | 0.039 | -0.018 | -0.033 | 0 | 0.05 | -0.027
GPAT4 (UniProt Q86UL3) | -0.017 | -0.002 | 0.06 | -0.021 | -0.016 | -0.016 | -0.01 | 0.032 | -0.087 | 0.07
HRAS (UniProt P01112) | 0.029 | 0.034 | 0.069 | 0.146 | -0.356 | -0.244 | 0.138 | -0.168 | -0.08 | 0.048
FKBP3 (UniProt Q00688) | -0.001 | 0.014 | 0.061 | -0.012 | 0.013 | -0.004 | -0.028 | -0.001 | -0.007 | -0.017
GCSH (UniProt P23434) | -0.072 | -0.023 | 0.253 | 0.061 | -0.036 | 0.067 | -0.038 | -0.007 | -0.017 | -0.025
GUSB (UniProt P08236) | 0.09 | -0.099 | -0.063 | 0.165 | -0.095 | 0.032 | 0.009 | 0.052 | 0.033 | -0.002
GNL1 (UniProt P36915) | 0.044 | 0.046 | 0.048 | -0.028 | 0.037 | -0.004 | 0.074 | 0 | 0.035 | -0.055
GDE1 (UniProt Q9NZC3) | 0.014 | 0.065 | 0.055 | 0.019 | -0.047 | 0.05 | -0.029 | -0.023 | 0.003 | 0.13
HOMER1 (UniProt Q86YM7) | -0.103 | -0.015 | -0.05 | 0.016 | 0.021 | 0.074 | -0.057 | -0.015 | 0.062 | -0.011
GPKOW (UniProt Q92917) | 0.099 | 0.116 | 0.016 | 0.016 | 0.057 | 0.013 | -0.016 | 0.029 | -0.011 | 0.001
HHEX (UniProt Q03014) | -0.043 | -0.206 | 0.069 | 0.044 | 0.008 | -0.022 | -0.044 | 0.037 | -0.004 | 0.022
FASTKD1 (UniProt Q53R41) | 0.207 | 0.219 | 0.142 | -0.051 | -0.072 | -0.033 | 0.281 | 0.093 | -0.108 | -0.014
IDH3A (UniProt P50213) | 0.021 | 0.034 | 0.1 | 0.023 | 0.021 | 0.017 | -0.03 | 0.024 | -0.009 | 0.028
HIC2 (UniProt Q96JB3) | 0.128 | 0 | -0.17 | 0.028 | -0.159 | -0.08 | 0.012 | -0.266 | -0.023 | -0.09
HAT1 (UniProt O14929) | -0.048 | 0.036 | 0.044 | 0.048 | -0.075 | -0.045 | 0.03 | 0.027 | -0.055 | 0.069
HIP1 (UniProt O00291) | 0.018 | 0.033 | 0.046 | -0.004 | 0.018 | -0.056 | 0.011 | -0.166 | -0.209 | 0.09
GLS (UniProt O94925) | 0.003 | 0.105 | 0.174 | -0.107 | -0.043 | 0.14 | 0.034 | -0.023 | -0.091 | -0.03
HDAC1 (UniProt Q13547) | 1.14 (active) | 0.015 | 0.011 | -0.01 | 0.16 | 0.004 | 0.021 | -0.055 | -0.004 | -0.018
GLCCI1 (UniProt Q86VQ1) | 0.027 | -0.101 | -0.058 | -0.006 | 0.091 | 0.023 | -0.264 | -0.017 | -0.044 | -0.024
GUK1 isoform 2 (UniProt Q16774) | 0.009 | 0.289 | 0.092 | 0 | 0.004 | 0 | -0.02 | 0.021 | -0.03 | 0.066
HECTD1 (UniProt Q9ULT8) | 0.009 | 0.127 | -0.031 | -0.003 | 0.025 | 0.087 | -0.038 | -0.035 | -0.076 | -0.204
HAUS4 (UniProt Q9H6D7) | -0.112 | 0.097 | 0.041 | -0.095 | 0.018 | -0.065 | -0.085 | -0.087 | -0.001 | 0.001
GALNT2 (UniProt Q10471) | -0.052 | 0.043 | 0.021 | 0 | 0.009 | 0.022 | 0.028 | 0.046 | 0.009 | 0.042
HMGN1 (UniProt P05114) | -0.069 | -0.114 | -0.011 | 0.066 | -0.114 | 0.045 | -0.062 | -0.059 | 0.029 | -0.028
FDXR isoform 7 (UniProt P22570) | 0.092 | 0.033 | 0.109 | -0.126 | 0.076 | -0.13 | 0.064 | 0 | 0.025 | 0.019
HRC (UniProt P23327) | 0.012 | -0.056 | 0.042 | -0.018 | 0.005 | 0.023 | -0.021 | -0.087 | 0.041 | 0.045
GATA1 (UniProt P15976) | 0.05 | 0.024 | -0.021 | -0.015 | 0.032 | 0.028 | -0.021 | -0.083 | 0.031 | -0.004
IFT74 (UniProt Q96LB3) | 0.248 | -0.95 (active) | 0.125 | -0.352 | 0.087 | -0.033 | 0.211 | -0.038 | -0.076 | 0.337
HADHB (UniProt P55084) | -0.057 | 0.112 | 0.035 | -0.184 | 0.063 | 0.024 | 0.04 | 0.259 | -0.206 | 0.158
